Measurements taken from PubChem BioAssay (NCATS).
Unmarked numbers belong to inactive results. Results filed as inconclusive are left out. Where a call stands in place of a potency, no number is given. Activity calls are given as the source filed them. Unless noted, calls come from the whole dose curve; as a rule, active = well fitted curve in the direction sought with a large enough effect; inconclusive = small, poorly fitted or top-dose-only effect, or another doubt; inactive = no such curve, though single readings can be large; an effect the other way counts as inactive or inconclusive.

Tests used:
[1] = target: Thyrotropin receptor (Homo sapiens) (UniProt P16473); test: qHTS Assay for Antagonists of the Thyroid Stimulating Hormone Receptor (AID 488980); note: series mostly up to about 58 µM
Chain of Thyrotropin receptor (Homo sapiens) (P16473 whole entry, looked up): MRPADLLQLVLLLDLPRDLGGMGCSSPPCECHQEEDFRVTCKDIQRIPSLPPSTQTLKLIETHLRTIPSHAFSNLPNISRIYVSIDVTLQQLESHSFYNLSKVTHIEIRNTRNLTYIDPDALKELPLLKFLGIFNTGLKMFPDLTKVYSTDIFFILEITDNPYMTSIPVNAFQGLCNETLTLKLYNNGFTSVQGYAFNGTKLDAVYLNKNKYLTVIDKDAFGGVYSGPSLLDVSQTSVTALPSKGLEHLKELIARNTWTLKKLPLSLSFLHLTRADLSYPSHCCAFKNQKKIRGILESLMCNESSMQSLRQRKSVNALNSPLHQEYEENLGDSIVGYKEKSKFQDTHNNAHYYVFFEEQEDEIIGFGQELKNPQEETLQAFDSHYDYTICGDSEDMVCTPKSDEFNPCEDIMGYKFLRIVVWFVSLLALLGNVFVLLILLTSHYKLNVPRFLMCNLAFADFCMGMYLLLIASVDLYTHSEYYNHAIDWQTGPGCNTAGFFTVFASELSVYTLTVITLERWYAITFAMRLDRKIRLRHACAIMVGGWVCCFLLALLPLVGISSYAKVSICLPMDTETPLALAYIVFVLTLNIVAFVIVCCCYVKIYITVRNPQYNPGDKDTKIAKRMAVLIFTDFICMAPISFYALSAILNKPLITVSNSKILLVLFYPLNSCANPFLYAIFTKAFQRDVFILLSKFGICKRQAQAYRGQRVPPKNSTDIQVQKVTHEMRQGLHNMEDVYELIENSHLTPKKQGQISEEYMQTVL
Procedure, shortened: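 Cells expressing human TSHR (HEK293) are dispensed in HBSS/HEPES containing 70 uM RO 20-1724, compound is added, then TSH at EC80 (4 nM final). Antibody in lysis buffer follows, 30 minutes at room temperature before HTRF detection.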

[2] = target: D(1A) dopamine receptor (Homo sapiens) (UniProt P21728); test: HTS Assay for Allosteric Agonists of the Human D1 Dopamine Receptor: Primary Screen for Agonists (AID 488981)
Chain of D(1A) dopamine receptor (Homo sapiens) (P21728 whole entry, looked up): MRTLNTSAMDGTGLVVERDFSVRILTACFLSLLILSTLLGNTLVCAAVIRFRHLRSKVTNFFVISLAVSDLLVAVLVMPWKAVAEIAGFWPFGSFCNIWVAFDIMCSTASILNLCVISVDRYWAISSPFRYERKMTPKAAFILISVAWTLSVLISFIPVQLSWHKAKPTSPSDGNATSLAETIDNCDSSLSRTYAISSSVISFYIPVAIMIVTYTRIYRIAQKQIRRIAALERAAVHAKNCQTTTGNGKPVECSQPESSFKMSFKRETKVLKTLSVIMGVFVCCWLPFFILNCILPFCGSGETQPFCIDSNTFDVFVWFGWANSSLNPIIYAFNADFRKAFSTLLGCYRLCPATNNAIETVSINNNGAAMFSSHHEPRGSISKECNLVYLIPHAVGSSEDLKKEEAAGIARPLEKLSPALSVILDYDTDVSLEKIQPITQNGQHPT
Procedure, shortened: (§1)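 Tetracycline-induced HEK293 T-REx cells force-coupled to calcium signalling were incubated overnight at 30 C and dye-loaded at room temperature. Calcium flux over 180 s after compound addition flagged agonists; a further 180 s read after EC20 dopamine flagged potentiators.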

[3] = target: D(1A) dopamine receptor (Homo sapiens) (UniProt P21728); test: HTS Assay for Allosteric Agonists of the Human D1 Dopamine Receptor: Primary Screen for Potentiators (AID 488982)
Procedure, shortened: as §1

[4] = target: Thyrotropin-releasing hormone receptor (Homo sapiens) (UniProt P34981); test: qHTS for Small Molecule Agonists and Allosteric Enhancers of Human TRH Receptor: Validation Screen for Agonists (AID 493127;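 active = calcium activation more than 3 SD above the typical response in the agonist read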;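 note: intracellular calcium rise by fluo-8 fluorescence before TRH EC20 addition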); details: TRH receptor agonist cell assay; at 2 µM; hits give high values
Chain of Thyrotropin-releasing hormone receptor (Homo sapiens) (P34981 whole entry, looked up): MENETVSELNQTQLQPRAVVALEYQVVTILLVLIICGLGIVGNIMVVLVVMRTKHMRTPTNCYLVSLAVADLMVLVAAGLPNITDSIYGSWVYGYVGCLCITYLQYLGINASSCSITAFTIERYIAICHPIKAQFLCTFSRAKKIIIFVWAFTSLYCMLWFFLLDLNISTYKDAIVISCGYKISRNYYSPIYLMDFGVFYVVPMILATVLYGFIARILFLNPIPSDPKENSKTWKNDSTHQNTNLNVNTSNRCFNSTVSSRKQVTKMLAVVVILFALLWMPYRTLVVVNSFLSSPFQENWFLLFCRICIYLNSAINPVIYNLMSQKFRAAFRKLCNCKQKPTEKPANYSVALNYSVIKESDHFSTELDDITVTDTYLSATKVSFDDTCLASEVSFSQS
Procedure, shortened: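 Kinetic fluorescence assay of agonist-induced calcium release: overnight-plated TRHR cells, room-temperature fluo-8 loading, baseline then compound addition with per-second reads.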

[5] = qHTS for Inhibitors of Cell Surface uPA Generation: Validation Assay (AID 493164);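 note: RAW 264.7 macrophage cells exposed to compound for 18 h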
Procedure, shortened: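 Compounds are titrated over seven points (2.45 nM–38.3 uM final) onto pre-plated RAW 264.7 cells and incubated for 18 h. Retained intracellular ATP, measured with ATP-Lite, indicates blocked lethal factor entry.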

[6] = target: Galactokinase (Homo sapiens) (UniProt P51570); test: qHTS Validation Assay for Inhibitors of Human Galactokinase (GALK) (AID 493189)
Procedure, shortened: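 Compounds were pin-transferred into ATP buffer, then GALK-galactose mix was added (final 5 nM enzyme, 100 uM galactose, 35 uM ATP). After 1 h at room temperature, remaining ATP was measured luminescently.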

[7] = Validation screen for small molecules that induce DNA re-replication in SW480 colon adenocarcinoma cells (AID 504364)
Procedure, shortened: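 Hoechst-stained SW480 nuclei, imaged at 405 nm excitation after 48 hr compound exposure, were counted for elevated DNA content as the re-replication signal.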

[8] = target: Phosphoglycerate kinase, glycosomal (Trypanosoma brucei brucei) (UniProt P07378); test: qHTS Validation Assay to Find Inhibitors of Phosphoglycerate Kinase (AID 504547)
Chain of Phosphoglycerate kinase, glycosomal (Trypanosoma brucei brucei) (P07378 whole entry, looked up): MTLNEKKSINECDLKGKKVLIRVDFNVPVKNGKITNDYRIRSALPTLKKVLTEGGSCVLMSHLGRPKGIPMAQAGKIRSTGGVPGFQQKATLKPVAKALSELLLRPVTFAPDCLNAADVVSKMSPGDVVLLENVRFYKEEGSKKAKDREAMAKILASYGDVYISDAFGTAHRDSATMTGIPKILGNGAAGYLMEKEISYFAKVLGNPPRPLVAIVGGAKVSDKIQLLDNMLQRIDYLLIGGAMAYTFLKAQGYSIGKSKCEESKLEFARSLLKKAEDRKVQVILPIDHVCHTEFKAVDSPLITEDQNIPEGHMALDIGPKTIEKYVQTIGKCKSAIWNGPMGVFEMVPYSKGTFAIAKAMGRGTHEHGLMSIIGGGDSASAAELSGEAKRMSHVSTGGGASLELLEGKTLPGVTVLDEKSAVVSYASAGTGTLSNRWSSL
Procedure, shortened: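 In TEA buffer (100mM, pH 7.6) containing 5mM MgCl2 and 0.01% Tween-20, the GAPDH-coupled PGK reaction proceeded for 60 minutes at room temperature before a single luminescence reading using Kinase-Glo Plus.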

[9] = target: Voltage-gated inwardly rectifying potassium channel KCNH2 (Homo sapiens) (UniProt Q12809); test: qHTS Assay for Small Molecule Inhibitors of the Human hERG Channel Activity (AID 588834);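 note: U2OS cells transduced with hERG by BacMam; top concentration of the series differs between compounds; lower thallium flux fluorescence means stronger hERG block; nearly all actives have a fitted effect of over 50% in size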
Chain of Voltage-gated inwardly rectifying potassium channel KCNH2 (Homo sapiens) (Q12809 whole entry, looked up): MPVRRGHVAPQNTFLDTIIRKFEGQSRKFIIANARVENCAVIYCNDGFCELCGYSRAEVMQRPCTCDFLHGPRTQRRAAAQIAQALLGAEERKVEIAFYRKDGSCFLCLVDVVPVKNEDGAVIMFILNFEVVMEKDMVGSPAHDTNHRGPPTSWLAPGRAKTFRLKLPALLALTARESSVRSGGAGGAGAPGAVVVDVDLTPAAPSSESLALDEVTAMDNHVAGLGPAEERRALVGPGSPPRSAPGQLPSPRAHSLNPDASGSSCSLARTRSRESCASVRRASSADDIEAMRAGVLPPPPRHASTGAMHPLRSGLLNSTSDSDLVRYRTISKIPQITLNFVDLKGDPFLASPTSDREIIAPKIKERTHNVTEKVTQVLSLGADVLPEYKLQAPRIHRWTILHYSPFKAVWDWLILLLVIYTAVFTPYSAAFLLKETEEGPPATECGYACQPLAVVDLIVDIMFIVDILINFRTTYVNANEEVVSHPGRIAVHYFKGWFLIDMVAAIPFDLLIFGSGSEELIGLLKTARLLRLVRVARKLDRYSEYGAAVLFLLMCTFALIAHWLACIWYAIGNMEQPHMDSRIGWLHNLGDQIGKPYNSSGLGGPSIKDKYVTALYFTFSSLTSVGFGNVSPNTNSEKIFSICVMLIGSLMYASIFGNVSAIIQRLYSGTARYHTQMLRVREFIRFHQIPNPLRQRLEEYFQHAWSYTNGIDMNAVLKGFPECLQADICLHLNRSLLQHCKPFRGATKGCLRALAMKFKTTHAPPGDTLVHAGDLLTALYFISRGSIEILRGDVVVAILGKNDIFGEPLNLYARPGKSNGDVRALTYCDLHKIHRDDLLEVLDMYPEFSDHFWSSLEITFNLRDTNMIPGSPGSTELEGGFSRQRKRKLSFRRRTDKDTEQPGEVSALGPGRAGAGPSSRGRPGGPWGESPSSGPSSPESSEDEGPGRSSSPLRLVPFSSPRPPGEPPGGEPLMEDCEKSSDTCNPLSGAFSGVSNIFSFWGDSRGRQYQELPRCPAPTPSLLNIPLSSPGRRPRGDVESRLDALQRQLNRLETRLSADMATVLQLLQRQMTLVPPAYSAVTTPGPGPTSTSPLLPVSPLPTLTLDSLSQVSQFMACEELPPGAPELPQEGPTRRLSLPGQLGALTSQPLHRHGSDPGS
Procedure, shortened: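 Cells were infected with hERG-BacMam virus for 4 hrs at room temperature, grown overnight, then seeded at 2000/well. After dye loading and roughly 10 min compound treatment, thallium influx was triggered and fluorescence recorded.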

[10] = target: Glutaminase kidney isoform, mitochondrial (Homo sapiens) (UniProt O94925); test: qHTS for Inhibitors of Glutaminase (GLS): LOPAC Validation (AID 624146); note: potency is the fitted concentration of half-maximal effect; nearly all actives have a fitted effect of over 60% in size
Procedure, shortened: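 Two-point fluorescence kinetic (t0, 30 min RT) for hKGA; glutamate detected via glutamate oxidase–HRP–Amplex Red. Substrate: 1 mM L-glutamine solution; buffer 45 mM KH2PO4, pH 8.2.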

[11] = qHTS of Trypanosoma Brucei Inhibitors: LOPAC Validation (AID 624147)
Procedure, shortened: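 Enzyme and substrate buffer are dispensed first and compound is pin-transferred. ADP at 130 uM final then starts the reaction, which runs 45 min at room temperature. Detection reagent is added for 10 min before luminescence is imaged.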

[12] = target: Glucagon-like peptide 1 receptor (Homo sapiens) (UniProt P43220); test: qHTS of GLP-1 Receptor Agonists: LOPAC Validation (AID 624148);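 note: higher luminescence signal means agonism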
Procedure, shortened: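 HEK293 cells stably co-expressing a cAMP-responsive luciferase reporter and a hypersensitive GLP-1R were plated 12 h at 37 °C and exposed to compounds for 4-6 hr at 37 °C, 5% CO2. Luminescence was read 12 min after adding detection reagent.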

[13] = qHTS of Nrf2 Activators: LOPAC Validation (AID 624149)
Procedure, shortened: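 Following overnight seeding in 5% FBS OPTI-MEM, AREc32_Fluc cells receive compounds for a 24 hr incubation at 37 deg C with 5% CO2. Steady-Glo is added, and after 30 min at RT luminescence is recorded.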

[14] = HTS Assay for Allosteric Antagonists of the Human D2 Dopamine Receptor: Hit Validation in HTRF (AID 624455);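 note: stable D1 dopamine receptor cell line scored for blocking the D1 response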
Procedure, shortened: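 Validation of hits used D1 receptor stably expressed in cells with HTRF detection of response inhibition; origin screen measured calcium flux following EC80 dopamine in a force-coupled, inducible Hek293 Trex D2 cell line.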

[15] = target: Tyrosine-protein kinase Yes (Homo sapiens) (UniProt P07947); test: qHTS for small molecule inhibitors of Yes1 kinase: Primary Screen (AID 686947); note: potency is the fitted concentration of half-maximal effect; nearly all actives have a fitted effect of over 60% in size
Procedure, shortened: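 In this qHTS format, inhibition is expressed relative to DMSO controls with enzyme (maximum) and without enzyme (minimum). The 60 min room-temperature reaction uses 0.1 mM ATP, with ADP detected by luminescence.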

[16] = qHTS for small molecule inhibitors of Yes1 kinase: Counter Assay (AID 686950);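 note: no kinase present so only ADP-Glo detection of a fixed ADP amount is tested; luminescence from ADP-Glo reporting ADP in a fixed ATP and ADP mixture; series mostly up to about 77 µM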
Procedure, shortened: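 Measuring interference with ADP-Glo, the assay ran 60 min at room temperature on an ATP/ADP mix lacking enzyme. Values were normalized to ATP-plus-ADP (maximum) and ATP-only (minimum) DMSO controls.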

[17] = target: Arylsulfatase A (Homo sapiens) (UniProt P15289); test: qHTS screen for enhancers of Arylsulfatase A (ASA1): LOPAC Validation Assay (AID 720538); note: potency is the fitted concentration of half-maximal effect
Chain of Arylsulfatase A (Homo sapiens) (P15289 whole entry, looked up): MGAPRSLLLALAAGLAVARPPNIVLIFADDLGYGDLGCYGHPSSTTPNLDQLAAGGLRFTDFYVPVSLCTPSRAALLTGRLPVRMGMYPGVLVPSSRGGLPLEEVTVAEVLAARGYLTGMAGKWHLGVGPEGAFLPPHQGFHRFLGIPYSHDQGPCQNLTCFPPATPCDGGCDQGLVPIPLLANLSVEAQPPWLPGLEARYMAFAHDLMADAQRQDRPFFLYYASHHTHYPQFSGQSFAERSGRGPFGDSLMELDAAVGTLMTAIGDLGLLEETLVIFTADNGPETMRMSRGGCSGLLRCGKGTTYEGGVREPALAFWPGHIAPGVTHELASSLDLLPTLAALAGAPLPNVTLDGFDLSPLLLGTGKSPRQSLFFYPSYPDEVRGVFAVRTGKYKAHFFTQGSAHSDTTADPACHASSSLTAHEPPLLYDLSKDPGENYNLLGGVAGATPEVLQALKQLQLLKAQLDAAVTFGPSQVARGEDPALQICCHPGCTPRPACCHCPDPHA
Procedure, shortened: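 First, ASA-I179S fibroblasts from an MLD patient adhered for 6 hrs. Next, compounds were added for 48h. Then pNCS substrate (0.5mM final) with lysis buffer reacted 14h at room temperature before NaOH stop and fluorescence measurement.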

[18] = qHTS for compounds that reverse cellular toxicity of Amyloid beta (A-beta) peptide in yeast: LOPAC Validation Assay (AID 720559)
Procedure, shortened: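 Activity is expressed relative to DMSO and an equimolar ferric chloride/clioquinol mix. Compounds were pinned into medium with A-beta-expressing yeast, grown 48 hr at 30 C, then read by absorbance at 600 nm.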

[19] = qHTS for Activators of Parkin Expression: LOPAC Validation Assay (FLuc Reporter) (AID 720573; note: potency is the fitted concentration of half-maximal effect)
Procedure, shortened: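 A neuronal cell line harbouring FLuc and NLuc reporters behind the Parkin promoter was exposed to compounds for 24 h. Firefly luciferase signal, measured after 10 min with detection reagent, was scaled to DMSO and positive-control wells.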

[20] = target: Hexokinase-4 (Homo sapiens) + Glucokinase regulatory protein (Homo sapiens) (UniProt P35557+Q14397); test: qHTS assay for inhibitors of recombinant human GCK-GKRP interaction: Diaphorase-coupled assay (AID 743205)
Chain of Hexokinase-4 (Homo sapiens) + Glucokinase regulatory protein (Homo sapiens) (P35557 whole entry, looked up): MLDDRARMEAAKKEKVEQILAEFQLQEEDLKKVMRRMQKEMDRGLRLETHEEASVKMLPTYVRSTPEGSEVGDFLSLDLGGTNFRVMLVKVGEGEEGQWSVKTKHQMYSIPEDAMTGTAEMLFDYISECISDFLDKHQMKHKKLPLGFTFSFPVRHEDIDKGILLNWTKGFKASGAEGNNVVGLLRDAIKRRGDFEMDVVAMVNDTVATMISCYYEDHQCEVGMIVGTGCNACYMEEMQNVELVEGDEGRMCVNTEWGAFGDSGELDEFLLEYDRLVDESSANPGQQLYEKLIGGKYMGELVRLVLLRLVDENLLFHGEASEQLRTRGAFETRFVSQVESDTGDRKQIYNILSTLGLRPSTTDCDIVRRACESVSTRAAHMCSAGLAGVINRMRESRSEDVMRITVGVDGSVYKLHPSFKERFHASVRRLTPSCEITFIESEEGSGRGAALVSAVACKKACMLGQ
Chain of Hexokinase-4 (Homo sapiens) + Glucokinase regulatory protein (Homo sapiens) (Q14397 whole entry, looked up): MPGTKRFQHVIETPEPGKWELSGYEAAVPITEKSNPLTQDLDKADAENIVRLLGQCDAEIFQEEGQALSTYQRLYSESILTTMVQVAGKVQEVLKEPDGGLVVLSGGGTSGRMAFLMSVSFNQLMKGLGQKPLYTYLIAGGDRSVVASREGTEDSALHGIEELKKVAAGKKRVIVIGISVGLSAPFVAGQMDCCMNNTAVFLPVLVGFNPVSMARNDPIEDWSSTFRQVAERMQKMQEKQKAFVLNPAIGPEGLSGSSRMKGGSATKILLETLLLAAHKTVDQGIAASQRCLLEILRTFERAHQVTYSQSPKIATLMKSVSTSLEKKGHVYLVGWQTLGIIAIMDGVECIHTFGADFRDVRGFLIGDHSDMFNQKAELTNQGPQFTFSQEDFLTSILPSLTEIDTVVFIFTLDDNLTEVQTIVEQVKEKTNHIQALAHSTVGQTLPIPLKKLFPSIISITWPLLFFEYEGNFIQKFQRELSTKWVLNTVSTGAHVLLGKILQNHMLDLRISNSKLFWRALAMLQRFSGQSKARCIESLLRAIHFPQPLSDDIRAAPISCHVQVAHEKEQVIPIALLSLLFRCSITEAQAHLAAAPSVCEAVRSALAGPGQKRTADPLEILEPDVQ
Procedure, shortened: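 Inhibitors of the GCK–GKRP complex relieve GKRP suppression of GCK, detected through a G6PDH–diaphorase cascade reducing resazurin. Human GST-GCK and FLAG-GKRP are used at 10 nM with 5 mM glucose and 0.4 mM ATP.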

Structure (SMILES): O=Nc1c(-c2c(O)[nH]c3ccccc23)[nH]c2ccccc12
- outcome [1]: inactive
- outcome [2]: inactive
- outcome [3]: inactive
- activation [4]: -6%
- outcome [5]: inactive
- outcome [6]: inactive
- outcome [7]: inactive
- Potency [8]: inactive
- Potency [9]: inactive
- Potency [10]: 11.2 µM (active)
- outcome [11]: inactive
- outcome [12]: inactive
- outcome [13]: inactive
- outcome [14]: inactive
- Potency [15]: 0.772 µM (active)
- outcome [16]: inactive
- Potency [17]: 10.7 µM (active)
- outcome [18]: inactive
- Potency [19]: 10.3 µM (active)
- outcome [20]: inactive
